# Screening results from PubChem BioAssay.
# 12-LOX inh: blocks human arachidonate 12S-lipoxygenase; purified 12hLO, xylenol orange hydroperoxide absorbance; Potency, µM (series often up to 108 µM), for inactives: at the highest dose activity change, negative = inhibition, hits mostly inhibitors; 580,000 compounds, 1.1% hits; further: potency means the concentration at half of the fitted maximal effect; on the % scale 0 is the no-effect control and ±100 the full control effect
# Target sequence (P18054 whole entry, looked up): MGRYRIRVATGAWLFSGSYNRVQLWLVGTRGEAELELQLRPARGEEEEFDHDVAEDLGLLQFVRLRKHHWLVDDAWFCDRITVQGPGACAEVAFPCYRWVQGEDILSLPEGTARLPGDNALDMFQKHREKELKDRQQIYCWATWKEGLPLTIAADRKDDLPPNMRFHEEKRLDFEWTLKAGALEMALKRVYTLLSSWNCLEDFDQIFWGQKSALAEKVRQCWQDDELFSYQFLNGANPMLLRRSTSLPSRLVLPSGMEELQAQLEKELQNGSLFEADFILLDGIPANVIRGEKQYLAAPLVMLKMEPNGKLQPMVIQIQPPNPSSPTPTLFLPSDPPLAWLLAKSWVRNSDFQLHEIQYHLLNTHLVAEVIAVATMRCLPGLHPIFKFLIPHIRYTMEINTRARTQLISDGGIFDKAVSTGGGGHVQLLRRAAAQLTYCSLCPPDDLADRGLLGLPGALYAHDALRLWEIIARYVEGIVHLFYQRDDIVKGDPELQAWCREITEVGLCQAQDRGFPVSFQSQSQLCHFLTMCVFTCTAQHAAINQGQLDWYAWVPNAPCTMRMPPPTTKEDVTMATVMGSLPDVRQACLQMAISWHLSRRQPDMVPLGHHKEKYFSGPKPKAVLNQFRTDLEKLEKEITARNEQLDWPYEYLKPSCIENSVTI
#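 Purified human 12hLO (150 nM final) in 25 mM Hepes, 0.01% Triton X-100, pH 7.0 was preincubated 15 min at room temperature with compound. Then 40 uM arachidonic acid was added, 30 min. Hydroperoxide was read by Fe-XO absorbance ratio 573/405 nm.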
# Akt phos inh: inhibitors of Akt phosphorylation | Neuro2A IGF-stimulated pAkt S473 HTRF, 20 min; active compounds read low | activity change, % for hits at 50 µM | 360,000 compounds, 0.32% hits | AID 651550; in the data active means activity change below about -80%; inconclusive means mostly about -51% to -80%; further: on the % scale 0 is the no-effect control and ±100 the full control effect
#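 Neuro2A cells in DMEM with 0.5% FBS, overnight at 37 deg C, given compound at single 50 µM final, then IGF (6 nM final) for 20 min at 37 deg C. Lysed; phospho-Akt Ser473 by HTRF after 24 h, 665/615 ratio.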
# Vif-APOBEC3F blk: inhibitors of Vif-A3F interaction; 390,000 compounds, 0.2% hits; HeLa A3F-eYFP + Vif (tagged APOBEC3F with the HIV-1 protein that degrades it), YFP fluorescence increase; Potency, µM (doses to about 46.1 µM), for the others: top-dose activity, negative = active; further: potency means the concentration at half of the fitted maximal effect; % of control where 0% means no effect; nearly all actives have a fitted effect of over 65% in size
#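 HeLa cells stably expressing A3F-eYFP plus Vif, plated and incubated overnight at 37 deg C, then exposed to compounds overnight at 37 deg C. Blocked degradation read as raised yellow fluorescence (Ex 488/Em 500-530).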
# PTAP TSG101 blk: blocks PTAP/TSG101 interaction to inhibit HIV-1 budding. Q99816. Fluorescence polarization, FITC-PTAP peptide / Tsg101 binding. Potency, µM (doses to about 115 µM), for the others: at the top dose activity change, negative = inhibition, usual class: inhibitors. 340,000 tested, under 10 active. AID 493005; active means well fitted inhibition curve with a large enough effect in the main read-out, with a control signal flat, not every such curve was filed as active; inconclusive means small, poorly fitted or top-dose-only effect, or effect the other way, or a change in a side signal; inactive means no such curve, though single readings can be large or run the other way; further: potency means the concentration at half of the fitted maximal effect; % of control where 0% means no effect
#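 Steps: Tsg101 binding domain dispensed (10 uM final), compounds pinned in DMSO, FITC-labeled PTAP-motif peptide added (50 nM final); after 20 min binding at room temperature, polarization measured.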
# S-ASM inh: inhibitors of human secretory acid sphingomyelinase. P17405. placental ASM, HMU-PC fluorogenic substrate, 60 min. Potency, µM (top dose mostly 57.5 µM), without a hit: at the highest dose activity change, negative = inhibition, usual class: inhibitors. 340,000 compounds, 0.006% hits. AID 504937; further: potency means the concentration at half of the fitted maximal effect
#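 Human placenta-derived ASM enzyme was preincubated with compound for 10 minutes at room temperature, then given fluorogenic substrate HMU-PC0 (9 uM final) for 60 minutes at 37 °C; a pH 10 stop preceded fluorescence reading at Ex 386/Em 447 nm.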
# Vif-APOBEC3G blk: inhibitors of Vif-APOBEC3G interaction; Potency, µM (titrated, usually from 46.1 µM), for inactives: at the highest dose activity, negative = active, usual class: inhibitors; HeLa A3G-eYFP + Vif (tagged APOBEC3G with the HIV-1 protein that degrades it), YFP fluorescence, overnight; AID 602310; 410,000 compounds, 0.076% hits; further: potency means the concentration at half of the fitted maximal effect; on the % scale 0 is the no-effect control and ±100 the full control effect; nearly all actives have a fitted effect of over 60% in size
#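 HeLa cells stably expressing Vif and C-terminally eYFP-tagged A3G, seeded overnight at 37 deg C, then exposed to compound by pintool overnight at 37 deg C. Rise in yellow fluorescence (Ex 488/Em 500-530, Acumen) marks blocked Vif-driven A3G degradation.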
# * marks the source's active call; other numbers are inactive results; i = inactive; u = inconclusive; x = not tested or not shown; ! = a repeat was not active. An excerpt weighted towards active compounds, which were near 1.4% of everything screened. Unless noted, the call rests on the fitted dose curve; in most records, active means well fitted curve in the direction sought with a large enough effect; inconclusive means small, poorly fitted or top-dose-only effect, or another doubt; inactive means no such curve, though single readings can be large; an effect the other way counts as inactive or inconclusive.
SMILES,12-LOX inh,Akt phos inh,Vif-APOBEC3F blk,PTAP TSG101 blk,S-ASM inh,Vif-APOBEC3G blk
NCCc1ccc(O)c(O)c1,2.8µM*!,i,6%,-2%,0%,2%
C/C(=N\NC(=O)C1CC1c1ccccc1)c1ccncc1 (stereo unspecified),46%,x,x,x,x,x
CS(=O)(=O)Nc1cccc(-c2ccc3ncnc(Nc4ccc(F)cc4)c3c2)c1,18µM*,x,x,x,x,x
COCCCNC(=S)N/N=C/c1ccc(OC)cc1,u,i,22µM*,2%,0%,3%
O=C(O)c1ccccc1NC(c1ccccc1)c1ccc2cccnc2c1O (stereo unspecified),18µM*,i,5%,-4%,-4%,u
Cc1cc(C)cc(OCCCC(=O)O)c1,58%,-106%*,-3%,-5%,0%,-8%
O=C(NC(=S)Nc1ccccn1)c1ccccc1,u,i,-25%,-4%,2%,1%
CCOc1ccc(NC(=O)C2CC(C)=C(C)CC2C(=O)O)cc1 (stereo unspecified),7%,-119%*,1%,-1%,0%,0%
C=CCN(Cc1cccs1)C(=O)CCc1ccco1,-43%,x,x,x,x,x
N#Cc1c(SCC(=O)Nc2nc3ccc(Br)cc3s2)sc2c(O)cc(=O)[nH]c12,16µM*,i,-1%,u,-14%,2%
CCN(CC)CC(=O)N1CCN(c2nc(C(C)C)c3c(c2C#N)CC(C)(C)OC3)CC1,-24%,x,x,x,x,x
COc1cc(CN2CCN(Cc3ccccc3C)CC2)cc(OC)c1O,1µM*,x,x,x,x,x
CCN(CC)c1ccc(N2C(=O)/C(=C/c3cccs3)SC2=S)cc1,14%,-103%*,-4%,-5%,3%,2%
O=[N+]([O-])c1ccc(/C=N/Nc2ccc3ccccc3c2)o1,10µM*,i,u,0%,u,u
Cc1ccc(-c2cc(C(=O)Nc3ccc(S(=O)(=O)Nc4onc(C)c4C)cc3)c3ccccc3n2)cc1,35µM*,i,-8%,-1%,11%,-7%
Cc1cc(C)c2oc(C(=O)Nc3ccc(OC(F)F)cc3)cc(=O)c2c1,79%,x,x,x,x,x
CNC(=O)c1cc(NC(=O)CCn2nc(-c3ccc(Cl)cc3)c3ccccc3c2=O)ccc1OC,-1%,x,x,x,x,x
Cc1ccc(CNC(=O)c2cc(-c3ccc(C)c(C)c3)nc3ccccc23)cc1,-18%,x,-17%,x,x,-3%
COc1ccc(C(=O)N2CCC3(CC2)NC(=O)N(c2ccc(F)cc2)N3)cc1F,2µM*,x,x,x,x,x
O=C(Nc1ccc(F)cc1)c1cc(-c2ccccn2)nc2ccccc12,3%,x,x,x,x,x
Cc1cccc(N2CCC(N=CN(C)C)=N2)c1,45µM*,i,12%,-1%,0%,-7%
Oc1c(C=NCc2ccncc2)sc2ccccc12,-10%,-103%*,6%,-2%,12%,2%
COc1ccccc1-c1c(C)oc2cc(OCC#N)ccc2c1=O,-24%,x,x,x,x,x
O=C(Cc1ccc2ccccc2c1)Nc1cccc2cccnc12,39%,x,x,x,x,x
O=C1CCSc2ccc(C(=O)NO)cc2N1,40µM*,x,x,x,x,x
CC(C)COc1ccc(C(=O)OCC[N+]2(C)CCOCC2)cc1,5.6µM*,x,x,x,x,x
Cc1ccc(C)c(NC(=O)c2nnn(CC(=O)Nc3cccc(C)c3C)c2N)c1,0%,x,-6%,x,x,2%
COC(=O)[C@H](Cc1ccc(OC)cc1)NC(=O)[C@H]1CN(C(C)=O)CCN1C(=O)C1CCCCC1,-2%,x,x,x,x,x
N#Cc1ccccc1-c1ccc2ncnc(NCc3cccs3)c2c1,13µM*,x,x,x,x,x
CC(C)Cn1cc(NC(=O)Nc2cccc(C(F)(F)F)c2)c2ccccc2c1=O,7.1µM*,x,0%,x,x,-2%
